Assay results as given in PubChem BioAssay (NCATS).
“And” between values parts separate entries of the source, which are not always exact repeats. Equal entries are not always repeated. Records with an inconclusive call do not appear. The source made the active and inactive calls. Unless noted, calls come from the whole dose curve; as a rule, active = well fitted curve in the direction sought with a large enough effect; inconclusive = small, poorly fitted or top-dose-only effect, or another doubt; inactive = no such curve, though single readings can be large; an effect the other way counts as inactive or inconclusive.

Columns and labels:
[1] = Cell Viability - BJ (AID 421; calls by dose curve;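 note: potency is the fitted concentration of half-maximal effect; cells exposed to compound for 40 hours at 37 °C before readout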); conditions: BJ fibroblast viability, qHTS
Procedure, shortened: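 Luminescent ATP signal (CellTiter-Glo, 20 min at room temperature) served as the read-out of viable BJ cells after 40 hours of compound treatment. Responses were scaled between DMSO and 100 uM tamoxifen, and AC50 values were obtained by Hill modeling.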

[2] = Cell Viability - Jurkat (AID 426;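 active = dose-dependent loss of cell ATP signal giving a full or clear fitted curve, ranked by lower potency value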; note: potency is the fitted concentration of half-maximal effect); conditions: qHTS
Procedure, shortened: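 Jurkat (clone E6-1, human T-cell leukemia) cells, 5000/well in complete medium, were exposed to compound for 40 hr at 37 °C. Viability was read as intracellular ATP by CellTiter-Glo luminescence; AC50 came from Hill fits of concentration-response data.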

[3] = Cell Viability - Hek293 (AID 427;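 active = compounds whose dose-response curve shows a full or clear partial loss of cell viability, called from curve shape rather than a numeric limit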;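 note: potency is the fitted concentration of half-maximal effect; cells exposed to compound for 40 hours at 37 °C before reading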); conditions: qHTS
Procedure, shortened: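 Luminescent ATP read-out (CellTiter-Glo, 20 min RT) after 40 hr compound exposure at 37 °C in complete medium. Signal normalized to DMSO (basal) and 100 uM tamoxifen (100% inhibition); concentration-response fitted with the standard Hill equation to give AC50.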

[4] = Cell Viability - MRC5 (AID 434; calls by dose curve;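 note: potency is the fitted concentration of half-maximal effect; potency reflects cytotoxicity seen as loss of intracellular ATP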); conditions: MRC5 lung fibroblast viability, qHTS
Procedure, shortened: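 qHTS cytotoxicity in human lung fibroblast MRC5 cells; 40 hr treatment, 37 °C; cellular ATP by luciferase luminescence; DMSO = 0%, 100 uM tamoxifen = 100% inhibition; Hill-fit AC50.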

[5] = Cell Viability - Mesenchymal (AID 546); conditions: mesenchymal cells viability, qHTS; series mostly up to 91.7 µM;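 note: cells exposed to compound for 40 hours before reading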
Procedure, shortened: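 AC50 values reflect the drop in intracellular ATP in a human kidney mesenchymal line derived from normal glomeruli. Treatment lasts 40 hr at 37 °C in complete medium, and the signal comes from CellTiter-Glo luminescence.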

[6] = Cellular Toxicity (caspase-3) SHSY5Y (AID 657); conditions: SH-SY5Y caspase-3 activation, DMSO zero, 10 µM staurosporine = 100%; series mostly up to 91.7 µM
Procedure, shortened: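 SH-SY5Y human neuroblastoma cells, 1500/well, exposed to compound for 16 hours at 37 °C in complete medium. Caspase-3/7 activity read by Caspase-Glo luminescence after 1 hr at room temperature, normalized to DMSO and 10 uM staurosporine; AC50 from Hill fit.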

[7] = Cellular Toxicity (caspase-3) MRC-5 (AID 659); conditions: MRC-5 cells, luminescence, normalized: DMSO 0%, 10 µM staurosporine 100%; series mostly up to 91.7 µM
Procedure, shortened: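 Concentration-dependent caspase 3/7 activation is measured in human normal lung fibroblasts (MRC-5) following 16-hour treatment. AC50 values come from standard Hill-equation modeling of luminescence normalized to DMSO and 10 uM staurosporine.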

[8] = Cellular Toxicity (caspase-3) Mesangial (AID 660); conditions: mesangial cells, normalized: DMSO 0%, 100 µM tamoxifen 100%; series mostly up to 91.7 µM;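 note: cells exposed to compound for 16 h before the caspase read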
Procedure, shortened: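 Human renal glomerular mesangial cells (1000/well) were treated with compounds for 16 h at 37 °C in complete medium, then caspase 3/7 activity was read by Caspase-Glo luminescence. Data were normalized to DMSO and 100 uM tamoxifen; AC50 from Hill fits.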

[9] = Cellular Toxicity (caspase-3) SK-N-SH (AID 661); conditions: SK-N-SH caspase-3 activation, qHTS; series mostly up to 91.7 µM
Procedure, shortened: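 SK-N-SH human neuroblastoma cells (1500/well) were treated with compounds for 16 hr at 37 °C in complete medium; caspase 3/7 activity was read by Caspase-Glo luminescence. AC50 came from Hill fits of data normalized to DMSO and 10 uM staurosporine.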

[10] = Cellular Toxicity (caspase-3) Hek293 (AID 664); conditions: HEK293 caspase-3 activation, DMSO = 0%, 100 µM tamoxifen = 100%; at 92.2 µM (top of the series);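 note: cells exposed to compound for 16 h at 37 °C before readout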
Procedure, shortened: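 HEK293 cells were exposed to compounds in complete medium for 16 hr at 37 °C, then caspase-3/7 activity was read by Caspase-Glo 3/7 luminescence after 20 min at room temperature. Data normalized to DMSO and 100 uM tamoxifen; AC50 from Hill fits.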

[11] = Cellular Toxicity (caspase-3) N2a (AID 665); conditions: N2a cells, luminescence, normalized: DMSO 0%, 10 µM staurosporine 100%; series mostly up to 92.2 µM;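 note: compound exposure lasted 16 h at 37 °C before readout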
Procedure, shortened: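 Mouse N2a neuroblastoma cells (1500/well) were treated with compounds for 16 h at 37 °C, then caspase-3/7 activity was read by Caspase-Glo luminescence after 1 h at room temperature. Data were normalized to DMSO and 10 uM staurosporine; AC50 from Hill fits.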

[12] = Cell Viability - LYMP1-002 - Assay at 16 hr (AID 948); conditions: LYMP1-002 lymphoblastoid cell viability; series mostly up to 92.2 µM;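 note: 0% = DMSO alone and full effect = 92 µM tetraoctylammonium bromide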
Procedure, shortened: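 LYMP1-002 human lymphoblastoid cells, 2500/well, were treated with compounds for 16 hr at 37 C in complete medium. Viability was read as intracellular ATP by CellTiter-Glo luminescence, and AC50 was derived from a Hill fit to concentration-response data.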

[13] = MultiTox-Fluor Cytotoxicity Assay - LYMP1-003 - Dead Cells (AID 961); conditions: LYMP1-003 lymphoblastoid cells, dead-cell protease fluorescence; series mostly up to 92.2 µM;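 note: 0% = DMSO and 100% = tetraoctylammonium bromide; nearly all actives have a fitted effect of over 70% in size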
Procedure, shortened: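 Human lymphoblastoid LYMP1-003 cells (2500/well) were treated with compounds for 16 hr at 37 C in complete medium. Dead-cell protease release was read by bis-AAF-R110 fluorescence (Ex/Em 485/520). AC50 came from Hill fits, normalized to DMSO and 15 uM tetraoctylammonium bromide.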

[14] = MultiTox-Fluor Cytotoxicity Assay - LYMP1-003 - Live Cells (AID 962); conditions: LYMP1-003 lymphoblastoid cells, MultiTox-Fluor live-cell protease fluorescence; series mostly up to 92.2 µM;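 note: 0% = DMSO only and full loss = 92 µM tetraoctylammonium bromide; cytotoxic hits lower the live-cell protease signal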
Procedure, shortened: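 LYMP1-003 human lymphoblastoid cells (2500/well) in complete medium were preincubated 5 hr at 37 C, then exposed to compounds for 16 hr at 37 C. Live-cell protease cleavage of GF-AFC read by fluorescence (Ex/Em 405/510); AC50 from Hill fits.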

[15] = Cell Viability - LYMP1-003 - Assay at 24 hr (AID 963); conditions: LYMP1-003 lymphoblastoid cell viability; series mostly up to 92.2 µM;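 note: plate controls were DMSO only for no effect and tetraoctylammonium bromide positive control for full effect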
Procedure, shortened: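 Human lymphoblastoid LYMP1-003 cells (2500/well) were rested 5 hr at 37 C, then exposed to compounds in complete medium for 24 hr at 37 C. Cellular ATP was quantified by CellTiter-Glo luminescence, and AC50 values came from Hill fits of concentration-response data.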

[16] = Cell Viability - LYMP2-008 (AID 980); conditions: LYMP2-008 lymphoblastoid cell viability, qHTS; series mostly up to 92.2 µM; note: % is set by controls: 0 for no effect and ±100 for the full control effect; nearly all actives have a fitted effect of over 60% in size
Procedure, shortened: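 Human lymphoblastoid cells (2500/well) were plated, held 5 hr at 37 C, then exposed to compounds for 24 hr at 37 C in complete medium. Intracellular ATP was read by CellTiter-Glo luminescence; AC50 from Hill-fitted concentration-response.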

[17] = qHTS Assay for Identification of Small Molecule Inducers of Hypoxia Response (AID 2120; active = well fitted curve in the direction sought with a large enough effect in the signal ratio, with a control signal flat, not every such curve was filed as active; the % refers to the signal ratio; note: 0% is about no effect); conditions: hypoxia response reporter cells, beta-lactamase ratio readout; series mostly up to 104 µM
Procedure, shortened: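 HRE-beta-lactamase reporter in CellSensor HRE-bla ME-180 cells, 2500 cells/well in Opti-MEM with 0.5% dialyzed FBS; compounds tested as titration series, 17 h at 37 degrees C. CCF4 substrate 2.5 h at room temperature; AC50 from 460/530 nm ratio.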

[18] = biological target: Peroxisome proliferator-activated receptor alpha (Homo sapiens) (UniProt Q07869); assay: qHTS assay for small molecule agonists of the peroxisome proliferator-activated receptor alpha (PPARalpha) signaling pathway (AID 651778); conditions: PathHunter PPARalpha complementation, chemiluminescence, 6 h; active compounds read high; note: % of control where 0% means no effect
Procedure, shortened: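 Chemiluminescence from complemented enzyme reported PPARalpha activation in cells after 6 hr of compound treatment at 37 C. The detection reagent was incubated for 60 min at room temperature, and compounds were scored as agonists.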

[19] = qHTS assay for small molecule agonists of the antioxidant response element (ARE) signaling pathway measured by Nrf2-dependant transcriptional activity - cell viability counter screen (AID 720653; active = well fitted curve in the direction sought with a large enough effect in the repeat runs; an effect the other way counts as inactive or inconclusive; note: % is set by controls: 0 for no effect and ±100 for the full control effect); conditions: ARE-bla HepG2 viability, CellTiter-Glo ATP luminescence, 16 h; active compounds read low
Procedure, shortened: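 Cytotoxicity counter screen: intracellular ATP quantified by CellTiter-Glo luminescence in the same ARE-bla HepG2 plates, after 16 h compound exposure and a 2 h beta-lactamase substrate step.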

[20] = qHTS assay for cell viability of the p53RE-bla HCT-116 cell line (AID 743292); conditions: p53RE-bla HCT-116 viability, ATP luminescence, 16 h; series mostly up to 95 µM; note: % is set by controls: 0 for no effect and ±100 for the full control effect; nearly all actives have a fitted effect of over 55% in size
Procedure, shortened: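 ATP-based luminescent viability (CellTiter-Glo, 30 min RT) after 16 h compound treatment at 37 C of p53RE-bla HCT-116 cells, seeded at 4,000 cells/well and rested 5 h before dosing.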

Peroxisome proliferator-activated receptor alpha (Homo sapiens), sequence (Q07869 whole entry, looked up): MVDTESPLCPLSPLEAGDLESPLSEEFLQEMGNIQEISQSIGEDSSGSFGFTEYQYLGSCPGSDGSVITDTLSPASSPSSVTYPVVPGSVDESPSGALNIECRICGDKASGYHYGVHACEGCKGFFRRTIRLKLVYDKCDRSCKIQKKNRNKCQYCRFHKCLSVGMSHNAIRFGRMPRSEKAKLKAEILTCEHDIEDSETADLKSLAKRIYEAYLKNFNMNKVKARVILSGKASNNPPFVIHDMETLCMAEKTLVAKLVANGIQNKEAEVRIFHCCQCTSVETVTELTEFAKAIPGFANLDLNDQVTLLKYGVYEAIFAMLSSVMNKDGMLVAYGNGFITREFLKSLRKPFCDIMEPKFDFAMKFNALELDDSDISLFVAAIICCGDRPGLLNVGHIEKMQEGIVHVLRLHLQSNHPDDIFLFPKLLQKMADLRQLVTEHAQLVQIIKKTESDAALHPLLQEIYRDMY

Cc1ccc(N)cc1N
inactive: Potency [1] > 92 µM | Potency [2] > 92 µM | Potency [3] > 92 µM | Potency [4] > 92 µM | Potency [5] | outcome [6] | outcome [7] | outcome [8] | Potency [9] | caspase-3 activation [10] 0.128% | outcome [11] | outcome [12] | Potency [13] | outcome [14] | outcome [15] | Potency [16] | Potency [17] | max response [18] 6.43% and -0.158% | max response [19] 0.265% and 5.03% | Potency [20]

[O-][Cl+]O
inactive: Potency [1] > 92 µM | Potency [2] > 92 µM | Potency [3] > 92 µM | Potency [4] > 92 µM | Potency [5] | outcome [6] | outcome [7] | outcome [8] | Potency [9] | caspase-3 activation [10] 1.6% | outcome [11] | outcome [12] | Potency [13] | outcome [14] | outcome [15] | Potency [16] | Potency [17] | max response [18] 0.737% | max response [19] 3.42% | Potency [20]

O=C(Cc1ccccc1)OCc1ccccc1
inactive: Potency [1] > 92 µM | Potency [2] > 92 µM | Potency [3] > 92 µM | Potency [4] > 92 µM | Potency [5] | outcome [6] | outcome [7] | outcome [8] | Potency [9] | caspase-3 activation [10] 2.6% | outcome [11] | outcome [12] | Potency [13] | outcome [14] | outcome [15] | Potency [16] | Potency [17] | max response [18] 0.258% | max response [19] -10.2% | Potency [20]

O=[N+]([O-])c1ccccc1-c1ccccc1
inactive: Potency [1] > 92 µM | Potency [2] > 92 µM | Potency [3] > 92 µM | Potency [4] > 92 µM | Potency [5] | outcome [6] | outcome [7] | outcome [8] | Potency [9] | caspase-3 activation [10] -1.39% | outcome [11] | outcome [12] | Potency [13] | outcome [14] | outcome [15] | Potency [16] | Potency [17] | max response [18] -6.56% | max response [19] 1.78% | Potency [20]

Clc1cc(Cl)c(Cl)c(Cl)c1
inactive: Potency [1] > 92 µM | Potency [2] > 92 µM | Potency [3] > 92 µM | Potency [4] > 92 µM | Potency [5] | outcome [6] | outcome [7] | outcome [8] | Potency [9] | caspase-3 activation [10] -0.644% | outcome [11] | outcome [12] | Potency [13] | outcome [14] | outcome [15] | Potency [16] | Potency [17] | max response [18] -0.217% | max response [19] -5.74% | Potency [20]
